Source: PubChem BioAssay AID651821 (The Scripps Research Institute Molecular Screening Center, 2012)
The campaign covered roughly 370,000 compounds. About 4,700 (1.3%) were called active. This excerpt belongs to a sample that is enriched for actives. A number with no mark means an inactive call.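 The calls were made as follows: active = inhibition above the plate cutoff, the mean of all test compounds on that plate plus 3 SD (cut at about 35% in these data); inactive = the rest.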

Test: binders of r(CAG) RNA repeats, primary screen, biochemical, fluorescence (AID 651821);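 also: 0% = DMSO alone and 100% = 100 µM mitoxantrone as full dye displacement; higher means more dye released from RNA so lower well fluorescence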
Settings: r(CAG) RNA repeat, TO-PRO-1 dye displacement fluorescence; at 3 µM; stronger effect = higher value

Structure (SMILES) | inhibition
COc1ccc2c(c1)[C@@]13CCCCC1[C@@H](C2)NCC3 (stereo not given in full) | 37.9% (active)
CCN(CC)C(=O)[C@@H]1C=C2c3cccc4[nH]c(Br)c(c34)C[C@H]2N(C)C1 | 2.23%
Cc1ccsc1C(=O)C1CCCN(Cc2ccc(O)cc2)C1 (stereo not given) | -1.2%
Clc1ccc([C@@H]2CC3CCC2N3)cn1 (stereo not given in full) | 1.8%
CCc1nnc(NS(=O)(=O)c2ccc(N=Cc3c(O)n(-c4ccccc4)c(=O)[nH]c3=O)cc2)s1 | 5.87%
O=C1CC(=O)N(Cc2ccccc2)C(=O)N1CCCCCCN1C(=O)CC(=O)N(Cc2ccccc2)C1=O | 68% (active)
C[N+]1(C)CCOC(O)(c2ccc(-c3ccc(C4(O)C[N+](C)(C)CCO4)cc3)cc2)C1 (stereo not given) | 3.46%
O=C1NC(=O)N(c2ccccc2)C(=O)/C1=C/c1ccc([N+](=O)[O-])s1 | 70.2% (active)
CC1=C(C(=O)Nc2ccccc2)SCCO1 | 5.19%
CC(C)(C)c1ccc(CN2C(=O)CN=C(c3ccccc3)c3ccccc32)cc1 | -3.15%
CC/C(=N\NC(=O)c1ccccc1O)c1c(O)n(Cc2ccccc2)c(=O)[nH]c1=O | 80.1% (active)
COc1cccc(N2C(=O)NC(=O)/C(=C\c3ccc([N+](=O)[O-])s3)C2=O)c1 | 56% (active)
Cc1cc(N2CCNC[C@@H]2C)ccc1N1CC[C@H](O)C1 | 3.47%
CS(=O)(=O)N1CCC2CCNC2C1 (stereo not given) | 0.17%
CCC(C)NC1(c2ccccc2)CCCCC1 (stereo not given) | 2.27%
COc1ccccc1OC(=O)c1ccc(C)c(S(=O)(=O)N2CCOCC2)c1 | -3.22%
CCC1(CC(C)c2ccccc2)C(=O)NC(=O)NC1=O (stereo not given) | 1.88%
Cc1cc(=O)oc2c(C)c(OCC(=O)N3CCN(Cc4ccc5c(c4)OCO5)CC3)ccc12 | -1.14%

Structure (SMILES) | inhibition
COc1cc(OC)cc(C(=O)NCCN2CCC3(CC2)C(=O)NCN3c2ccccc2)c1 | 4.12%
COc1ccc2[nH]c3c(c2c1)CCN[C@H]3C | 3.06%
O=S(=O)(c1ccccc1)N1CCC2CCNC2C1 (stereo not given) | 1.15%
COc1ccc(N2C(=O)/C(=C/c3ccco3)C(=O)NC2=S)cc1 | 67.3% (active)
O=Cc1cn(Cc2ccc(F)cc2Cl)c2ccccc12 | -0.22%
COc1ccc(CN2CCN(c3ccccc3F)CC2)c(OC)c1 | -4.43%
CN(C)C(=O)NC(O)C(Cl)(Cl)Cl (stereo not given) | -3.56%
O=c1[nH]c(=O)n(Cc2ccccc2)c(O)c1/C=N/Nc1c(F)c(F)c(F)c(F)c1F | 0.55%
CCCCn1c(O)c(C(CC)=NCc2ccco2)c(=O)[nH]c1=O | -0.86%
O=C1NC(=O)N(Cc2ccco2)C(=O)/C1=C\c1ccc(-c2ccc(F)cc2)o1 | 52.2% (active)
O=C(NC(=S)N1C[C@H]2C[C@H](C1)c1cccc(=O)n1C2)c1ccc(F)cc1 | 0.97%
Brc1ccc2c(c1)CNCc1cnnn1-2 | 0.59%
O=c1[nH]c(=O)n(-c2ccccc2)c(O)c1C=NC12CN3CN(CN(C3)C1)C2 | 2.56%
O=C1C2(Cl)C3(Cl)C4(Cl)C(Cl)(Cl)C5(Cl)C3(Cl)C1(Cl)C5(Cl)C24Cl (stereo not given) | 11.4%
Cc1ccccc1CCC[C@@H](CC1CCCCC1)CN(C)C(=O)Oc1ccccc1 | 6.44%
COP(=O)(Sc1ccccc1)C(Cc1ccccc1)NC(=O)OCc1ccccc1 (stereo not given) | -1.61%
COc1ccc2c(c1)[C@]13CCCCC1C(C2)N(C)CC3 (stereo not given in full) | 3.99%
